Compound activity (PubChem BioAssay)
Hits are enriched below; roughly 3.7% of the tested compounds scored in any of these assays.
CHT PAM: CHT positive allosteric modulators, primary screen, cell-based, membrane potential dye, choline EC20; AID 488977, 2010; hit rate 0.49% among 310,000; High affinity choline transporter 1 (Homo sapiens), Q9GZV3; B-score at 10 µM; CHT-expressing cells; stronger effect = higher value; LV-AA mutant CHT in HEK293 cells;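 active = initial fluorescence not abnormally high and integrated response B-score, plate-corrected, over 3 SD above library mean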
Kir21 inh: inhibitors of mouse Kir2.1 inward-rectifier potassium channel; HEK293-Kir2.1, FluxOR thallium flux fluorescence; stronger effect = lower value; B-score at 10 µM; hit rate 0.85% among 310,000;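 active = fluorescence ratio B-score at or below minus 3 SD of library scores, with starting-brightness B-score within 2 SD, cut at about -4.2 in these data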;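 also: channel flux triggered by added potassium and thallium sulfate stimulus; B-score of peak minus minimum fluorescence over baseline after thallium stimulus; more negative B-score means stronger Kir2.1 block with less thallium influx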
Target sequence (P35561 whole entry, looked up): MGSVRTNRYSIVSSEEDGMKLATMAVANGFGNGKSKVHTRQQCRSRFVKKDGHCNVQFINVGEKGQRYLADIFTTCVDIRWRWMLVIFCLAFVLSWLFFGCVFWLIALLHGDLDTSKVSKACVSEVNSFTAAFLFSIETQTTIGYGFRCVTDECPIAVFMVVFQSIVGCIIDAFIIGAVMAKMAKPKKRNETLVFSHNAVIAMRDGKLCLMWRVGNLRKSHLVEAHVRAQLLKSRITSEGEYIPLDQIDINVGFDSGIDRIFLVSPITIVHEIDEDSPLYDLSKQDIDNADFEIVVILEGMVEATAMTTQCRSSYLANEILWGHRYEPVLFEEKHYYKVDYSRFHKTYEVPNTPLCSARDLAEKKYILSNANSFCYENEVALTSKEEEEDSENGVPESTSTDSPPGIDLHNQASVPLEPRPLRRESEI
CHT inh: inhibitors of human choline transporter CHT; High affinity choline transporter 1 (Homo sapiens), Q9GZV3; CHT-expressing cells, membrane potential dye, choline response; stronger effect = lower value; B-score at 10 µM; hit rate 0.86% among 310,000; AID 488975, 2010;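 active = B-score over 3 SD under the library average, and starting fluorescence ratio not unusually high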;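 also: choline stimulus applied at its EC90 after an EC20 pre-addition; B-score computed on integrated fluorescence ratio after choline addition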
TMEM16A inh: TMEM16A chloride channel inhibitors, primary screen, cell-based, HTS. Anoctamin-1 (Mus musculus), Q8BHY3. HEK293 TMEM16A/YFP iodide influx fluorescence, ionomycin. normalized B-score (activity score, 25-100; higher = stronger inhibition) at 10 µM. hit rate 1.2% among 310,000;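 active = ratio plate-corrected score three or more library SD toward inhibition, starting fluorescence score within five deviations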;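 also: score derived from kinetic fluorescence span divided by baseline fluorescence per well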
GPR7 antagonist: GPR7 receptor antagonists, primary screen, cell-based, fluorescence, single concentration. Neuropeptides B/W receptor type 1 (Homo sapiens), P48145. GPR7-expressing cells, fluorescence antagonist assay. inhibition, % at 4.4 µM. hit rate 1.1% among 290,000. AID 1861, 2009; in the data active = inhibition above about 16%, passing the limit was not always enough;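 also: cells stimulated with the agonist NPW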
ANO1 activ: TMEM16A chloride channel activators or potentiators, primary screen, cell-based, HTS; HEK293 TMEM16A/YFP-H148Q/I152L, iodide quench fluorescence; stronger effect = lower value; hit rate 0.3% among 340,000; B-score at 10 µM; AID 623877, 2012;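 active = fluorescence-ratio B-score plate-corrected deviation score at least 3 library SD below zero, with starting fluorescence score within 5 deviations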;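 also: channel opened by trigger with iodide after compound preincubation; score built on the fluorescence ratio of max minus min over baseline; more negative score means more quench and so TMEM16A activation or potentiation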
CHT activ conf: CHT activators, confirmation, cell-based, membrane potential dye, duplicate | CHT-expressing cells, membrane potential dye fluorescence (FDSS); % of choline EC20–EC90 response window; HEK293 expressing CHT LV-AA mutant; choline added at its EC20 | shares compounds with CHT PAM | activation, % at 10 µM | hit rate 91% among 2,500;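 active = primary screen active, with duplicate mean activation above negative control mean plus 3 SD, cut at about 11% in these data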
HEK293 MP dye: membrane potential response in parental HEK293 cells, counter-screen for CHT activator project, cell-based, membrane potential dye | hit rate 62% among 2,500 | membrane potential dye fluorescence (FDSS); measured after EC20 choline addition | ratio readout change at 10 µM, hits read low | shares compounds with CHT PAM;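 active = duplicate-averaged ratio beyond 3 SD from buffer wells, up or down, though filed actives are nearly all decreases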
A number is an active result; i = inactive; nt = not tested or not shown.

SMILES	CHT PAM	Kir21 inh	CHT inh	TMEM16A inh	GPR7 antagonist	ANO1 activ	CHT activ conf	HEK293 MP dye
CC1CC(C)CN(CCCNC(=O)COc2cc(=O)n(C)c3ccccc23)C1 (stereo unspecified)	i	i	i	i	i	i	17.4	-27.6
COc1c(N2CCNC(C)C2)c(F)cc2c(=O)c(C(=O)O)cn(C3CC3)c12 (stereo unspecified)	6.69	i	i	i	nt	nt	35.9	-44.6
CCCCc1cc(=O)oc2cc(O)ccc12	i	i	i	i	i	i	nt	nt
CCCn1c2c(c(=N)c3c1CCC3)CCC2	6.55	i	i	i	i	i	58.6	-52.1
CCCCCCCn1c2c(c(=N)c3ccccc31)CCC2	16.8	-6.72	i	100	52.7	-5.1	75.0	-42.8
CCOC(=O)N1CCN(CC(O)COC2CC(C)CCC2C(C)C)CC1 (stereo unspecified)	i	i	i	i	i	i	nt	nt
Cc1ccccc1Nc1c(-c2cccnc2)nc2ccccn12	7.53	i	i	i	i	i	49.7	-51.1
Cc1cc(N2CCOCC2)nc2ccc(NC(=S)NCCC(C)C)cc12	i	i	i	i	i	i	19.2	-25.3
N=c1c2c(n(Cc3ccc(Cl)c(Cl)c3)c3c1CCC3)CCCC2	9.63	i	i	i	i	i	77.8	-39.2
CCOC(=O)Cn1c2c(c(=N)c3c1CCC3)CCCC2	i	i	i	i	i	i	42.0	-33.7
C[C@]12C=CC(=O)C=C1CC[C@@H]1C2=CC[C@]2(C)[C@@H](C(=O)CN3CCN(c4cc(N5CCCC5)nc(N5CCCC5)n4)CC3)CC[C@@H]12	8.21	i	i	i	nt	i	48.5	-75.7
Cc1cc(NC(=O)CSc2nnc(-c3ccncc3)n2Cc2ccccc2)n(-c2ccccc2)n1	i	i	i	i	i	i	nt	nt
CCOC(=O)c1ccc(NC(=S)NC(=O)COc2ccccc2)cc1	i	i	i	i	i	i	nt	nt
Cc1nn(-c2ccccc2)c(Cl)c1CN(C(=O)CCl)c1cccc2ccccc12	8.96	i	i	i	32.1	i	35.8	i
C[n+]1ccc(C(=O)NCCC[N+](C)(C)C)cc1/C=N/O	7.35	i	i	i	i	i	43.5	-30.7
CC(=O)N1CCN(c2ccccc2NC(=O)COc2cc(C)ccc2C(C)C)CC1	9.95	i	i	i	20.8	i	44.1	i
COC(=O)CNC(c1ccccc1)c1cc(C)ccc1NC(=O)c1cccc(Cl)c1 (stereo unspecified)	6.89	i	i	i	24.1	i	42.8	i
Cc1ccc(C(=O)C[n+]2ccccc2)cc1	i	i	i	i	i	i	nt	nt
Cc1ccc(S(=O)(=O)NCc2ccccc2)cc1C(=O)N1CCCCCCC1	i	i	i	i	nt	i	nt	nt
O=c1c(O)c(-c2ccccc2)oc2cc(O)cc(O)c12	nt	nt	nt	nt	nt	i	nt	nt
O=C(COC(=O)CNC(=O)c1ccccc1)Nc1ccc(Cl)cn1	nt	nt	nt	nt	nt	i	nt	nt
CN1CCN(Cc2nc3ccccc3c(=O)n2Cc2nc(-c3ccccc3F)cs2)CC1	8.2	i	i	i	i	i	29.6	i
c1ccc(-c2c[n+]3c(n2-c2ccccc2)SCC3)cc1	6.61	i	i	i	i	i	49.3	-32.5
CCN(Cc1ccncc1)C(=O)c1cc(COc2ccc(OC)cc2Cl)on1	i	i	i	i	i	i	nt	nt
N=c1n(CCO)c2ccccc2n1CCN1CCCCC1	i	i	i	i	i	i	34.7	-34.3
SMILES	CHT PAM	Kir21 inh	CHT inh	TMEM16A inh	GPR7 antagonist	ANO1 activ	CHT activ conf	HEK293 MP dye
CCOC(=O)C[C@H]1c2cc(C(F)(F)F)ccc2S(=O)(=O)N1Cc1ccccc1	i	i	i	i	nt	i	i	i
c1ccc(Nc2ncnc3c2oc2ccccc23)cc1	i	i	i	i	i	i	nt	nt
Cc1c(-c2cccc(Cl)c2)nc2ccccc2c1C(=O)NC1CC1	i	i	i	i	i	i	nt	nt
COc1ccc2c(c1)C(C)CC(C)(C)N2C(=O)Nc1ccccc1 (stereo unspecified)	i	i	i	i	i	i	nt	nt
Clc1ccccc1Cn1nnc2ccccc21	i	i	i	i	i	i	nt	nt
Cc1cc(Br)ccc1NC(=S)NCCc1ccccc1	i	i	i	i	i	i	nt	nt
O=C(c1cc(F)c(F)cc1Cl)N1CCN(S(=O)(=O)c2cccs2)CC1	nt	nt	nt	nt	nt	i	nt	nt
Cc1cccc(NC(=O)CSc2nnc(-c3ccccc3Br)o2)c1C	i	i	i	i	i	i	nt	nt
COc1cccc(OCCOc2ccccc2OC(C)C)c1	i	i	i	i	i	i	nt	nt
CN1CCN(C(=O)c2cccc(S(=O)(=O)N3CCCC3)c2)CC1	nt	nt	nt	nt	nt	i	nt	nt
COc1ccc(NS(=O)(=O)c2cccc(-c3nnc4n3CCCCC4)c2)cc1	i	i	i	i	i	i	17.6	i
CNCC(=O)N(CC(C)C)c1c(N)n(CC(C)C)c(=O)[nH]c1=O	i	i	i	i	i	i	nt	nt
Cc1cccc(C)c1NC(=O)c1nc(S(=O)(=O)Cc2ccccc2)ncc1Cl	i	i	i	i	i	i	nt	nt
CS(=O)(=O)Cc1ccc(C(=O)N2CCN(C(=O)c3cccs3)CC2)cc1	nt	nt	nt	nt	nt	i	nt	nt
Cc1sc2ncnc(N3CCN(Cc4ccccc4)CC3)c2c1-c1ccccc1	i	i	i	i	i	i	nt	nt
CCCn1c2c(c(=N)c3c1CCC3)CCCC2	7.94	i	i	i	i	i	49.7	-71.7
Cc1ccc(C(=O)C[n+]2cccc(C(N)=O)c2)cc1	i	i	i	i	i	i	nt	nt
Cc1cc(N2CCOCC2)nc2ccc(NC(=S)NCCN(C)C)cc12	i	i	i	i	i	i	45.2	-33.5
